Results from PubChem BioAssay (NCATS).
Records with an inconclusive call do not appear. Where a call stands in place of a potency, no number is given. Activity calls are given as the source filed them. Unless noted, the call rests on the fitted dose curve; in most records, active means well fitted curve in the direction sought with a large enough effect in the repeat runs; inconclusive means weak or mixed curves; inactive means no such curve, though single readings can be large; an effect the other way counts as inactive or inconclusive.

Columns and labels:
[1] = target: Cytochrome P450 2D6 (Homo sapiens) (UniProt P10635); assay: Cytochrome P450 family 2 subfamily D member 6 (CYP2D6) small molecule antagonists: luciferase biochemical (cell-free) qHTS assay (AID 1645840); further: nearly all actives have a fitted effect of over 55% in size; further: potency means the concentration at half of the fitted maximal effect
Chain of Cytochrome P450 2D6 (Homo sapiens) (P10635 whole entry, looked up): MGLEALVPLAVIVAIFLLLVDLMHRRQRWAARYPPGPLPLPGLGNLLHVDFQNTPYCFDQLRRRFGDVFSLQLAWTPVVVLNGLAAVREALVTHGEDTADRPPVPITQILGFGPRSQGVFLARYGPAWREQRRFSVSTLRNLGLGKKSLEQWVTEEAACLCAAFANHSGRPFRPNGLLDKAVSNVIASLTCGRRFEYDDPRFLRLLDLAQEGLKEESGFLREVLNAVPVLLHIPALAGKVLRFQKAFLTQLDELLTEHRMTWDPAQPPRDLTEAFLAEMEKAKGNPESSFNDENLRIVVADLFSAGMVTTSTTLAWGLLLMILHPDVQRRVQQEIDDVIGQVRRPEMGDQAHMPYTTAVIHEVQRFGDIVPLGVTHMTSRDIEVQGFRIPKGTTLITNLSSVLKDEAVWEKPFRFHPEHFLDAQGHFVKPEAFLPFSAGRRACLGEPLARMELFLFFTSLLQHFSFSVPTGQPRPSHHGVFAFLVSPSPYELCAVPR
How it was run: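 P450-Glo luminescent screen: recombinant CYP2D6 enzyme–proluciferin substrate mix preincubated with compound 10 min at room temperature, then NADPH regeneration added for 1 h at room temperature. Detection reagent added for 20 min; luciferin light read as relative luminescence units.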

[2] = target: Cytochrome P450 2C9 (Homo sapiens) (UniProt P11712); assay: Cytochrome P450 family 2 subfamily C member 9 (CYP2C9) small molecule antagonists: luciferase biochemical (cell-free) qHTS assay (AID 1645842); further: nearly all actives have a fitted effect of over 55% in size; further: potency means the concentration at half of the fitted maximal effect
Chain of Cytochrome P450 2C9 (Homo sapiens) (P11712 whole entry, looked up): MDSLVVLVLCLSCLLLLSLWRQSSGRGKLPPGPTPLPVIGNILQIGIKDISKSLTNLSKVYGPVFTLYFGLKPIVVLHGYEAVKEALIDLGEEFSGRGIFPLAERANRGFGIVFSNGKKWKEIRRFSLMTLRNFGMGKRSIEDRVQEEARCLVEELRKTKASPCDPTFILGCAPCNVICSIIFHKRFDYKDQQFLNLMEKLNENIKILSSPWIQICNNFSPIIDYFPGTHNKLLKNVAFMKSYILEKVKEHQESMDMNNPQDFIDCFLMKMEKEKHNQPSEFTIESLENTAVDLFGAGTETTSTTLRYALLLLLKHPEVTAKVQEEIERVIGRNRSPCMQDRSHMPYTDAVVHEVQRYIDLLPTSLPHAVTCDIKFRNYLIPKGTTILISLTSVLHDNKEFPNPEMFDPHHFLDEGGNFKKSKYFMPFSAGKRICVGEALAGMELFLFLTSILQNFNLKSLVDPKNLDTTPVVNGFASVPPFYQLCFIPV
How it was run: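 Luminescence, after 20 min with luciferin detection reagent, reflected CYP2C9 turnover during a 1 h NADPH-driven reaction at 37C. Enzyme-substrate mix contained 0.4% bovine serum albumin and was preincubated with compound 10 min at room temperature.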

[3] = Primary qHTS for inhibitors of nuclear receptor binding SET domain protein 2 (NSD2) in an isogenic RCH-ACV NSD2 p.E1099K mutant (9B) (AID 1645876; active means well fitted curve in the direction sought with a large enough effect; an effect the other way counts as inactive or inconclusive; further: nearly all actives have a fitted effect of over 70% in size; further: potency means the concentration at half of the fitted maximal effect)
[4] = target: N-terminal Xaa-Pro-Lys N-methyltransferase 1 (Homo sapiens) (UniProt Q9BV86); assay: Confirmatory qHTS for Inhibitors of N-terminal methyltransferase 1 (NTMT1): MTaseGlo Assay (AID 1645874; active means well fitted curve in the direction sought with a large enough effect; an effect the other way counts as inactive or inconclusive;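 further: luminescence from SAH made as NTMT1 methylates SPKRIA peptide using SAM; series mostly up to about 100 µM; nearly all actives have a fitted effect of over 65% in size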)
Chain of N-terminal Xaa-Pro-Lys N-methyltransferase 1 (Homo sapiens) (Q9BV86 whole entry, looked up): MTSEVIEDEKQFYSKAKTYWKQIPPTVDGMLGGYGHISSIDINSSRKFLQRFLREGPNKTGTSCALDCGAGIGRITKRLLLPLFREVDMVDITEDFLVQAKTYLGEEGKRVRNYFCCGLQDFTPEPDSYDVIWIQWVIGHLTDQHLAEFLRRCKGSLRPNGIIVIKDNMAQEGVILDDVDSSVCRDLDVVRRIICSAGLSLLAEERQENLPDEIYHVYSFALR
How it was run: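 qHTS format: NTMT1 125 nM, SAM 100 uM, peptide SPKRIA 1 uM final; 15 min compound preincubation, 30 min reaction at room temperature. MTase-Glo luminescence.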

[5] = Primary qHTS for inhibitors of nuclear receptor binding SET domain protein 2 (NSD2) in an RCH-ACV wild type WT cells (2C) (AID 1645877; active means well fitted curve in the direction sought with a large enough effect; an effect the other way counts as inactive or inconclusive; further: nearly all actives have a fitted effect of over 70% in size; further: potency means the concentration at half of the fitted maximal effect)

Structure (SMILES)	Potency [1]	Potency [2]	Potency [3]	Potency [4]	Potency [5]
O=C1c2ccccc2CCc2ccccc21	inactive	inactive	inactive		
CCC1(c2cnc[nH]2)Cc2ccccc2C1	0.309 µM (active)	0.871 µM (active)	inactive		
N#CSCC(=O)O	inactive	inactive			
Nc1nc2ccccc2n1Cc1ccc(F)cc1	0.0977 µM (active)	inactive			
Cc1nc2n(c(=O)c1CCN1CCC(C(=O)c3ccc(F)cc3)CC1)CCS2	0.275 µM (active)	inactive			
Cc1onc(-c2ccccc2)c1C(=O)Cl	inactive	inactive			
O=C(OCC(O)CO)c1ccccc1Nc1ccnc2c(C(F)(F)F)cccc12 (stereo unspecified)	11 µM (active)	6.17 µM (active)			
CNC[C@H](O)[C@@H](O)[C@H](O)[C@H](O)CO	inactive	inactive			
C1N2CN3CN1CN(C2)C3	inactive	inactive			
CCn1ccc(NS(=O)(=O)c2ccc(N)cc2)nc1=O	inactive	inactive	inactive		
CO[C@]1(NC(=O)CSC(F)F)C(=O)N2C(C(=O)O)=C(CSc3nnnn3CCO)CO[C@H]21	inactive	inactive			
CC(C)=CCC/C(C)=C/CC/C(C)=C/C(=O)OCC(=O)[C@@]1(O)CC[C@H]2[C@@H]3CCC4=CC(=O)C=C[C@]4(C)[C@H]3[C@@H](O)C[C@@]21C	inactive	1.74 µM (active)			
CNC(=O)c1cnn(-c2nc(N)c3ncn([C@@H]4O[C@H](CO)[C@@H](O)[C@H]4O)c3n2)c1	inactive	inactive			
CO/N=C(/C(=O)N[C@@H]1C(=O)N2C(C(=O)O)=C(Cn3nnc(C)n3)CS[C@H]12)c1csc(N)n1	inactive	inactive			
CC(=O)O[C@@H]1C(=O)O[C@@H]2[C@H]1OC(=O)[C@@H]2OC(C)=O	inactive	inactive			
Cc1cc(C(C)(C)C)c(O)c(C(C)(C)C)c1	inactive	inactive			
Nc1cc(C(F)(F)F)ccc1S	15.5 µM (active)	1.38 µM (active)	9.44 µM (active)	inactive	
COc1c(N2C[C@@H]3CCCN[C@@H]3C2)c(F)cc2c(=O)c(C(=O)O)cn(C3CC3)c12	inactive	inactive			

Structure (SMILES)	Potency [1]	Potency [2]	Potency [3]	Potency [4]	Potency [5]
COc1cc2nc(Cl)nc(N)c2cc1OC	inactive	inactive			
CCC[C@H](N[C@@H](C)C(=O)N1[C@H](C(=O)O)C[C@@H]2CCCC[C@@H]21)C(=O)OCC	inactive	inactive			
O=c1[nH]c2ccccc2c(=O)n1CCCl	inactive	inactive	inactive		
CC1CCCCN1CCCOC(=O)c1ccc(OC2CCCCC2)cc1 (stereo unspecified)	11 µM (active)	inactive			
NS(=O)(=O)c1cc(C(=O)NN2C[C@H]3[C@H]4CCC(C4)[C@H]3C2)ccc1Cl	inactive	inactive			
C[C@H]1NCc2cc(-c3ccc4c(=O)c(C(=O)O)cn(C5CC5)c4c3OC(F)F)ccc21	inactive	inactive	inactive		
CC(C)OC(=O)c1cc2c(OCC(O)CNC(C)(C)C)cccc2[nH]1 (stereo unspecified)	11 µM (active)	inactive			
C[C@H]1C[C@H]2[C@@H]3CCC4=CC(=O)C=C[C@]4(C)[C@H]3C(=O)C[C@]2(C)[C@@]1(O)C(=O)CO	inactive	15.1 µM (active)	inactive		
O=C(C1CCCCC1)N1CC(=O)N2CCCc3ccccc3C2C1 (stereo unspecified)	inactive	6.17 µM (active)			
CCOC(=O)NNc1ccc(N(CC)CC(C)O)nn1 (stereo unspecified)	inactive	inactive	inactive		
Nc1ncnc2c1ncn2Cc1c(F)cccc1Cl	inactive	inactive	inactive		
O=C(COCCOCCOCC(=O)Nc1c(I)cc(I)c(C(=O)O)c1I)Nc1c(I)cc(I)c(C(=O)O)c1I	inactive	inactive	inactive		inactive
CCCC(=O)O[C@]1(C(=O)CC)CC[C@H]2[C@@H]3CCC4=CC(=O)CC[C@]4(C)[C@H]3[C@@H](O)C[C@@]21C	12.3 µM (active)	17.4 µM (active)	inactive		inactive
COc1cc(C(=O)OC(COCCC(C)C)CN2CCOCC2)cc(OC)c1OC (stereo unspecified)	inactive	2.19 µM (active)	inactive		inactive
O=C(O)CCCC[P+](c1ccccc1)(c1ccccc1)c1ccccc1	inactive	inactive	inactive		inactive
O=c1[nH]c(=O)n([C@H]2O[C@H](CO)[C@@H](O)[C@@H]2O)cc1/C=C\Br	inactive	inactive	inactive		inactive
OCc1c[nH]c2ccccc12	25.2 µM (active)	7.31 µM (active)	24.3 µM (active)		24.3 µM (active)
CCN(CC)CC(=O)Oc1ccc(NC(C)=O)cc1	inactive	inactive	inactive		inactive
